Measured values from PubChem BioAssay (Tox21).
Where “and” joins values, the source holds several entries; their conditions need not be identical. Equal entries are not always repeated. Results filed as inconclusive are left out. The source holds several records for some structures; these can differ, active in one and inactive in another. Calls of active or inactive are those of the source. Unless noted, the call rests on the fitted dose curve.

What was measured:
[1] = Nuclear factor erythroid 2-related factor 2/antioxidant responsive element (Nrf2/ARE) small molecule agonists: qHTS cell viability counter screen in human keratinocytes (AID 1919968; active means well fitted curve in the direction sought with a large enough effect in the repeat runs; an effect the other way counts as inactive or inconclusive; further: nearly all actives have a fitted effect of over 55% in size; further: potency means the concentration at half of the fitted maximal effect)
In short: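 Viability counter-screen: KeratinoSens reporter cells, DMSO-delivered compounds, 23 h at 37 C, CellTiter-Fluor fluorescence.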

[2] = Nuclear factor erythroid 2-related factor 2/antioxidant responsive element (Nrf2/ARE) small molecule agonists: luciferase reporter gene qHTS assay in human keratinocytes (AID 1919969); further: nearly all actives have a fitted effect of over 35% in size; further: potency means the concentration at half of the fitted maximal effect
[3] = molecular target: Gonadotropin-releasing hormone receptor (Homo sapiens) (UniProt P30968); test: Human gonadotropin-releasing hormone receptor (GnRHR) small molecule agonists, calcium flux assay in GnRHR-HEK293 cells (AID 1920063); further: nearly all actives have a fitted effect of over 35% in size
Gonadotropin-releasing hormone receptor (Homo sapiens), sequence (P30968 whole entry, looked up): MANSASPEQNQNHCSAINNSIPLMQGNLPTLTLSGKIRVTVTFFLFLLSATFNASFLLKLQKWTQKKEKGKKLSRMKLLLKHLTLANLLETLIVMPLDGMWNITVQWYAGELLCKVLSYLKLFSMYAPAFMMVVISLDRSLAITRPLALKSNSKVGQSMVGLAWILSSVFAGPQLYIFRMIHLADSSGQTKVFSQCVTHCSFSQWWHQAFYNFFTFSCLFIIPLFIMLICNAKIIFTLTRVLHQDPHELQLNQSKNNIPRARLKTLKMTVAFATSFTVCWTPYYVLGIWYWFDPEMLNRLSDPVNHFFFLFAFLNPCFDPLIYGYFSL
In short: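 Tox21-format agonist screen using human GnRHR-expressing HEK293 cells and a fluorescent calcium dye; kinetic 3-min fluorescence reading after compound addition, 15-point concentration series run in triplicate.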

[4] = molecular target: KiSS-1 receptor (Homo sapiens) (UniProt Q969F8); test: Human kisspeptin (KISS1R) small molecule agonists, calcium flux assay in KISS1R-HEK293 cells (AID 1920064; active means well fitted curve in the direction sought with a large enough effect in the repeat runs; an effect the other way counts as inactive or inconclusive)
KiSS-1 receptor (Homo sapiens), sequence (Q969F8 whole entry, looked up): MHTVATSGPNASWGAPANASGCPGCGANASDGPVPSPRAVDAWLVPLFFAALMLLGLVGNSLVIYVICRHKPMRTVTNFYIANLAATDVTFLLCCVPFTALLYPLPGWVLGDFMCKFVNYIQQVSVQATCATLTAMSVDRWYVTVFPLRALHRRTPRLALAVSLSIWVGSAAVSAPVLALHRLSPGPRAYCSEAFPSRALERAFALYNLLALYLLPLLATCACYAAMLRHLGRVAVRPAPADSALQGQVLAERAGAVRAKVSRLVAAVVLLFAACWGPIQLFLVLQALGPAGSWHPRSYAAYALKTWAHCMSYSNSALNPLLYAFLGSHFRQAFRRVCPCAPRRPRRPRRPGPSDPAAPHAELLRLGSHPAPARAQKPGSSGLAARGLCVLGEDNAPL
In short: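 Intracellular calcium mobilization in KISS1R-HEK293 cells was recorded by fluorescence (Ex/Em 480/540) for 3 min following compound addition to cells pre-loaded 1 h with calcium dye.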

[5] = G protein-coupled receptor (GPCR) small molecule agonists, calcium flux assay: HEK293 wild type cell line counter screen (AID 1920065)
In short: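 In this agonist-mode screen, ATP is the positive control and DMSO the vehicle. Cells grow 18 h before a 1 h dye incubation at 37 C; signal is taken at Ex/Em 480/540 over 3 min.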

[6] = p53 small molecule agonists, cell-based qHTS assay with human liver microsomes: qHTS cell viability counter screen (AID 1963579); further: nearly all actives have a fitted effect of over 45% in size; further: potency means the concentration at half of the fitted maximal effect
In short: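 Cytotoxicity counter screen: p53RE-bla, 4,000 cells/well; 5 h settle, 37 C/5% CO2; cpd + HLM 0.5 mg/mL + NADPH 0.5 mg/mL (final); 16 h, 37 C; CellTiter-Glo, 30 min RT, luminescence.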

[7] = p53 small molecule agonists, cell-based qHTS assay with rat liver microsomes: qHTS cell viability counter screen (AID 1963580); further: nearly all actives have a fitted effect of over 45% in size
In short: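 p53RE-bla HCT-116 cells (4,000/well) rested 5 h at 37 C, then given Tox21 compounds in DMSO with rat liver microsomes (0.5 mg/mL final) plus NADPH (0.5 mg/mL final) for 16 h at 37 C. Viability read by CellTiter-Glo luminescence after 30 min at room temperature.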

[8] = p53 small molecule agonists, cell-based qHTS assay: qHTS cell viability counter screen (AID 1963581); further: nearly all actives have a fitted effect of over 45% in size
In short: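 Compounds are pinned onto HCT-116 p53RE-bla cells and left 16 h at 37 C. Following the reporter FRET read, ATP is quantified by CellTiter-Glo luminescence after 30 min at room temperature.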

[9] = molecular target: 5-hydroxytryptamine receptor 2A (Homo sapiens) (UniProt P28223); test: 5-hydroxytryptamine receptor 2A (HTR2A) small molecule antagonists, cell-based qHTS assay (AID 1963586); further: nearly all actives have a fitted effect of over 45% in size
5-hydroxytryptamine receptor 2A (Homo sapiens), sequence (P28223 whole entry, looked up): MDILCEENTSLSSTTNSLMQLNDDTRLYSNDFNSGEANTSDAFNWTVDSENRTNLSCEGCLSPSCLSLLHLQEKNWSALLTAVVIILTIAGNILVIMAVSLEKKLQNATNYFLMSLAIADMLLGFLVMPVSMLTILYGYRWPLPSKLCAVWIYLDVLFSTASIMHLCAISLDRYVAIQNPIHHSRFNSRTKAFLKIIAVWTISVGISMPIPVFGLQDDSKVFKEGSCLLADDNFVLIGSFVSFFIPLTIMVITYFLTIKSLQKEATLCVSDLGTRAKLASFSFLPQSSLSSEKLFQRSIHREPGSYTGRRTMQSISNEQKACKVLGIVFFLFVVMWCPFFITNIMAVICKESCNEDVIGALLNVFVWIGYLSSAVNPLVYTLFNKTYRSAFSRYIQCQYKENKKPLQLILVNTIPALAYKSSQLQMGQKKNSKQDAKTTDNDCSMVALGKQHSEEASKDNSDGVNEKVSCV
In short: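 Antagonist-mode intracellular calcium assay: DOI (4 nM) added after 5 min compound pre-incubation at room temperature to dye-loaded HTR2A-CHO cells. Fluorescence followed for 3 min, sampled every second.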

[10] = molecular target: 5-hydroxytryptamine receptor 2A (Homo sapiens) (UniProt P28223); test: 5-hydroxytryptamine receptor 2A (HTR2A) small molecule agonists, cell-based qHTS assay (AID 1963587); further: nearly all actives have a fitted effect of over 30% in size
In short: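 HTR2A-CHO cells, plated 18 h at 37 C/5% CO2, dye-loaded 1 h at 37 C; compounds in DMSO added by pin tool (agonist mode). Intracellular calcium flux read as kinetic fluorescence on FDSS over 2 min at 1 s intervals.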

[11] = molecular target: Muscarinic acetylcholine receptor M1 (Homo sapiens) (UniProt P11229); test: Cholinergic receptor muscarinic 1 (CHRM1) small molecule antagonists, cell-based qHTS assay (AID 1963588); further: nearly all actives have a fitted effect of over 40% in size
Muscarinic acetylcholine receptor M1 (Homo sapiens), sequence (P11229 whole entry, looked up): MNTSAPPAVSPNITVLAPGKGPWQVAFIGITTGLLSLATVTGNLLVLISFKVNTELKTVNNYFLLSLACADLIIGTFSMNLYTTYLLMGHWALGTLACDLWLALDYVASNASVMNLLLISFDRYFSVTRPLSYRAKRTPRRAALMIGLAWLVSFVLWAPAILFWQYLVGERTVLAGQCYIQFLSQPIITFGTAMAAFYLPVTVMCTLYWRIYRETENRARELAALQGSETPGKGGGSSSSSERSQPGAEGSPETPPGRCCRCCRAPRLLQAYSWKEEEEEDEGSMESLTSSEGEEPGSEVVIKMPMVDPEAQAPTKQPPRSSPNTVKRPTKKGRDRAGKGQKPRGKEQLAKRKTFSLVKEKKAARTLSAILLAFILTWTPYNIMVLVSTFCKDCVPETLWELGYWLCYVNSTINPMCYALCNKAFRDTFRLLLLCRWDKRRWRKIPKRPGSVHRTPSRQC
In short: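 CHRM1-CHO calcium-flux assay, antagonist mode. Cells were seeded 18 h, dye-loaded 1 h at 37 C and given compound for 5 min at RT, then acetylcholine was added at 50nM. FDSS fluorescence was read 3 min; 15 concentrations, three runs.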

[12] = molecular target: Muscarinic acetylcholine receptor M1 (Homo sapiens) (UniProt P11229); test: Cholinergic receptor muscarinic 1 (CHRM1) small molecule agonists, cell-based qHTS assay (AID 1963589); further: nearly all actives have a fitted effect of over 35% in size
In short: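 Stable CHRM1-CHO cells (human receptor) were incubated 18 h, dye-loaded for 1 h at 37 C and exposed to test compounds for agonist activity, with calcium-dependent fluorescence followed kinetically.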

[13] = cAMP Responsive Elements (CRE) small molecule antagonists, cell-based qHTS assay (AID 1963591; active means well fitted inhibition curve with a large enough effect in the signal ratio in the repeat runs, not every such curve was filed as active; the % refers to the signal ratio)
In short: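 qHTS in CRE-bla HEK 293T cells: compound in DMSO, then 0.25 uM NKH477 (final), 3 h at 37 °C/5% CO2; beta-lactamase FRET read-out after 2 h substrate incubation.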

[14] = molecular target: Beta-2 adrenergic receptor (Homo sapiens) (UniProt P07550); test: Adrenergic beta2 receptor (ADRB2) small molecule antagonists, cell-based qHTS assay (AID 1963592); further: series mostly up to about 92 µM; nearly all actives have a fitted effect of over 50% in size
Beta-2 adrenergic receptor (Homo sapiens), sequence (P07550 whole entry, looked up): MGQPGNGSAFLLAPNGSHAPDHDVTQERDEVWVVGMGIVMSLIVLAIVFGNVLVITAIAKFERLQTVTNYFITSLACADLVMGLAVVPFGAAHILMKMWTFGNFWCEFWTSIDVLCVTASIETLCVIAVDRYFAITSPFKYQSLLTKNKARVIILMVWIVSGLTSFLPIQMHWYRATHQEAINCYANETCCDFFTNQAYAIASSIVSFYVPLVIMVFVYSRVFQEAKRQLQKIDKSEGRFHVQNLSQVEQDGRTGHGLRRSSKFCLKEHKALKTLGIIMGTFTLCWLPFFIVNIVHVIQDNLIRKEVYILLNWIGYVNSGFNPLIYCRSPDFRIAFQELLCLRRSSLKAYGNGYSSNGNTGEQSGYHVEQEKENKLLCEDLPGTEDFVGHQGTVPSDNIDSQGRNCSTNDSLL
In short: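 Cells (CHO, stable ADRB2 overexpression) incubated 18-20hr at 37C; compounds added from DMSO; agonist mix (1nM isoproterenol, 100uM IBMX, 25uM Ro-20-1724) added; 0.5hr RT; d2-cAMP and anti-cAMP-cryptate added; 1hr RT; 665/615 nm read.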

[15] = molecular target: D(2) dopamine receptor (Homo sapiens) (UniProt P14416); test: Dopamine D2 receptor (DRD2) small molecule agonists, cell-based qHTS assay (AID 1963594); further: nearly all actives have a fitted effect of over 35% in size
D(2) dopamine receptor (Homo sapiens), sequence (P14416 whole entry, looked up): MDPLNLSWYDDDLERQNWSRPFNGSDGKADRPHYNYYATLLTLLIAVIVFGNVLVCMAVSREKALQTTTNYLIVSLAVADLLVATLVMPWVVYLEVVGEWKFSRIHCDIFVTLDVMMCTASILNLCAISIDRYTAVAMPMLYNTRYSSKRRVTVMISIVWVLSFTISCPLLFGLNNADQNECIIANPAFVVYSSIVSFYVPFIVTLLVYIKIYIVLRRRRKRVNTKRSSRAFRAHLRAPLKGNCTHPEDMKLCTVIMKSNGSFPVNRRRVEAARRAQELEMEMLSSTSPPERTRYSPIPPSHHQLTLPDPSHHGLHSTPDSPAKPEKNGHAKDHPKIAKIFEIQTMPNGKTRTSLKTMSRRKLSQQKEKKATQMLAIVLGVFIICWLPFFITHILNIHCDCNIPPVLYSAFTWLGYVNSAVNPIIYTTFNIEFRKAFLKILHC
In short: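 HEK293 cells stably expressing DRD2 were cultured 24 h at 37 C, then given Ro20-1724 (0.1 mM final) and compounds for 10 min at room temperature. NKH477 (200nM) was then added for 30 min. cAMP was read by HTRF.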

[16] = molecular target: D(2) dopamine receptor (Homo sapiens) (UniProt P14416); test: Dopamine D2 receptor (DRD2) small molecule antagonists, cell-based qHTS assay (AID 1963595; active means well fitted inhibition curve with a large enough effect in the signal ratio in the repeat runs, with a control signal flat; the % refers to the signal ratio; further: potency means the concentration at half of the fitted maximal effect)
In short: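 Antagonist mode in DRD2-HEK293 cells: after compound addition with 0.1 mM Ro20-1724, cells received quinpirole (12 nM) and NKH477 (200 nM) for 30 min at room temperature; HTRF cAMP read after 1 h detection.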

[17] = p53 small molecule agonists, cell-based qHTS assay with rat liver microsomes (AID 1963578)
In short: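 Cells carrying a p53 response element–beta-lactamase reporter were plated and rested 5 h, then dosed with compound in DMSO plus rat liver microsomes and NADPH, each at 0.5 mg/mL final. After 16 h at 37 C, LiveBLAzer substrate was added for 2 h.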

[18] = p53 small molecule agonists, cell-based qHTS assay (AID 1963582; active means well fitted activation curve with a large enough effect in the signal ratio in the repeat runs, not every such curve was filed as active; the % refers to the signal ratio)
In short: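 Agonist activity was scored from beta-lactamase FRET fluorescence in p53RE-bla cells treated 16 h at 37 C with compounds in DMSO, substrate incubation being 2 h at room temperature.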

[19] = cAMP Responsive Elements (CRE) small molecule agonists, cell-based qHTS assay (AID 1963590)
In short: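 FRET-based beta-lactamase readout (LiveBLAzer B/G, 2 h RT) quantified CRE activation in HEK 293T CRE-bla cells after 3 h treatment with DMSO-dissolved compounds.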

[20] = molecular target: Beta-2 adrenergic receptor (Homo sapiens) (UniProt P07550); test: Adrenergic beta2 receptor (ADRB2) small molecule agonists, cell-based qHTS assay (AID 1963593);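 further: CHO cells stably overexpressing human ADRB2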
In short: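 CHO cells stably over-expressing ADRB2 were plated overnight at 37C, then dosed with compounds plus a stimulation mix containing 100uM IBMX and 25uM Ro-20-1724 for 0.5hr at room temperature. cAMP was measured by HTRF competition, 1hr.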

Measured: Potency

Oc1c(Cl)cc(Cl)c(Cl)c1Cl
inactive: [1] | [2] | [3] | [4] | [5] | [6] | [7] | [8] | [9] | [10] | [11] | [12] | [13] | [14] | [15] | [16]

CC(=O)C(=O)O
inactive: [1] | [2] | [3] | [4] | [5] | [17] | [6] | [7] | [8] | [18] | [9] | [10] | [11] | [12] | [19] | [13] | [14] | [20] | [15] | [16]

Nc1cccc(N)c1
inactive and 21.4 µM (active): [2]
inactive: [1] | [3] | [4] | [5] | [17] | [6] | [7] | [8] | [18] | [9] | [11] | [12] | [19] | [13] | [15] | [16]

CCC(C)(C)C(=O)O[C@H]1C[C@@H](C)C=C2C=C[C@H](C)[C@H](CC[C@@H]3C[C@@H](O)CC(=O)O3)[C@H]21
inactive: [1] | [2] | [3] | [4] | [5] | [17] | [6] | [7] | [8] | [18] | [19] | [14] | [15]
19.3 µM (active) and inactive: [16]

CCOC(=O)c1ccc(O)cc1
inactive: [1] | [2] | [3] | [4] | [5] | [7] | [8] | [18] | [9] | [10] | [11] | [12] | [19] | [13] | [14] | [15] | [16]

CN(C)C(=O)Nc1ccc(Cl)c(Cl)c1
inactive: [1] | [2] | [3] | [4] | [5] | [17] | [6] | [7] | [8] | [18] | [9] | [10] | [11] | [12] | [19] | [13] | [14] | [15] | [16]

O=C1O[C@H](CO)[C@@H](O)[C@H](O)[C@H]1O
inactive: [1] | [2] | [3] | [4] | [5] | [17] | [6] | [7] | [8] | [18] | [9] | [10] | [11] | [12] | [19] | [13] | [20] | [15] | [16]

CCCCCC(=O)O
inactive: [1] | [2] | [3] | [4] | [5] | [17] | [6] | [7] | [18] | [9] | [10] | [11] | [12] | [19] | [13] | [14] | [20] | [15] | [16]

COc1ccc(OC)cc1
inactive: [1] | [2] | [3] | [4] | [5] | [6] | [7] | [9] | [10] | [12] | [19] | [13] | [20] | [15] | [16]

Cc1cc(CC(=O)O)n(C)c1C(=O)c1ccc(Cl)cc1
inactive: [1] | [2] | [3] | [4] | [5] | [17] | [6] | [7] | [8] | [18] | [9] | [10] | [11] | [12] | [14] | [20] | [15] | [16]

CC(C)CC(=O)CC(C)C
inactive: [1] | [2] | [3] | [4] | [5] | [17] | [6] | [7] | [8] | [18] | [9] | [10] | [11] | [12] | [19] | [13] | [14] | [15] | [16]

CC1=C(/C=C/C(C)=C/C=C/C(C)=C/C(=O)Nc2ccc(O)cc2)C(C)(C)CCC1
inactive: [3] | [4] | [5] | [17] | [7] | [18] | [9] | [10] | [12] | [19] | [14] | [20] | [15] | [16]
41.8 µM (active) and inactive: [6]
active: [1] 49.8 µM and 13.3 µM | [2] 2.22 µM and 2.11 µM

OCC1CCCO1 (stereo unspecified)
inactive: [1] | [2] | [3] | [4] | [5] | [17] | [6] | [7] | [8] | [18] | [9] | [10] | [11] | [12] | [19] | [13] | [14] | [15] | [16]

CSc1ccc(Cl)cc1
inactive: [1] | [2] | [3] | [4] | [5] | [17] | [6] | [7] | [8] | [18] | [9] | [10] | [11] | [12] | [13] | [14] | [15] | [16]

Cc1ccc(S(=O)(=O)NCl)cc1
inactive: [1] | [2] | [3] | [4] | [5] | [17] | [6] | [7] | [8] | [9] | [10] | [11] | [12] | [19] | [13] | [14] | [20] | [15] | [16]

Nc1ccc(C(=O)O)cc1
inactive: [1] | [2] | [3] | [4] | [5] | [17] | [6] | [7] | [8] | [18] | [9] | [10] | [11] | [12] | [19] | [13] | [14] | [20] | [15] | [16]
